# Bioassay records (PubChem)
# EBNA-1 inhibitor: blocks EBNA-1 binding to DNA; EBNA-1 DNA binding, fluorescence polarization; inhibition, % at 14.8 µM; hit rate 0.34% among 300,000; AID 1950; in the data active means inhibition above about 28%
# PP5 primary: inhibitors of human protein phosphatase 5 (PP5) | P53041 | purified PP5c, OMFP substrate fluorescence | inhibition, % at 6.7 µM | hit rate 0.18% among 320,000;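 active means inhibition above the campaign's mean inhibition across all tested compounds plus 3 SD, cut at about 9.5% in these data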;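 further: 0% = DMSO only and 100% = 100 µM cantharidin control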
# Target sequence (P53041 whole entry, looked up): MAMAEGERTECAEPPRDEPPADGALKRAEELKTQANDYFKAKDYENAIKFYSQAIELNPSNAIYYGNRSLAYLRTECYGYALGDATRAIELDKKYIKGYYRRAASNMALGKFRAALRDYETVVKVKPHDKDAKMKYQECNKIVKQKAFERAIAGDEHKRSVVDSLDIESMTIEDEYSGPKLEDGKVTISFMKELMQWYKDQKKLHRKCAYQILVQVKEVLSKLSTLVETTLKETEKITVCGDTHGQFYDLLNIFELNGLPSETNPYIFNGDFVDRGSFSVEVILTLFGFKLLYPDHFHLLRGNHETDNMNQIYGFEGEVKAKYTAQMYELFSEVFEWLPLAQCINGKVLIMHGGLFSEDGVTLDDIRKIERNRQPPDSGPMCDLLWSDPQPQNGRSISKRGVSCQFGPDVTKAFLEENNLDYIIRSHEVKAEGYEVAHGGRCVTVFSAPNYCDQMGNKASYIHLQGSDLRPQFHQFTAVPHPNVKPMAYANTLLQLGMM
# ZTA DNA inh: blocks Epstein-Barr virus ZTA, an EBNA-1 counter-screen; AID 2234; ZTA-DNA binding, fluorescence polarization; hit rate 0.15% among 320,000; inhibition, % at 11 µM; in the data active means inhibition above about 33%
# MsrA inhibitor: inhibitors of bovine MsrA. purified bovine MsrA, absorbance read-out. inhibition, % at 15.5 µM. hit rate 0.75% among 360,000. AID 651718; in the data active means inhibition above about 4.5%;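 further: 0% = vehicle wells with enzyme and 100% = reference inhibitor wells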
# PP1 inh: blocks human PP1-alpha phosphatase, a PP5 counter-screen; P62136; purified PP1alpha, OMFP fluorescence; inhibition, % at 6.7 µM; hit rate 0.9% among 320,000; AID 2235;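 active means inhibition above the mean inhibition of all tested compounds plus 3 SD, computed separately for each screening campaign, cut at about 15% in these data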
# MsrA act: activators of bovine methionine sulfoxide reductase A. AID 602163. purified bovine MsrA, absorbance read-out. activation, % at 10.6 µM. hit rate 0.3% among 360,000; in the data active means activation above about 7.5%;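 further: 0% = vehicle and 100% = reference activator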
# PP1 inh confirm: confirmation of human PP1 phosphatase inhibitors. purified PP1alpha, OMFP substrate fluorescence. shares compounds with PP1 inh. inhibition, % at 6.7 µM. hit rate 52% among 1,900;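 active means mean PP1 inhibition above a set limit taken from the earlier primary screen, cut at about 15% in these data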
# PP5 counter: PP5 phosphatase inhibition, counter-screen for PP1 inhibitors; shares compounds with PP1 inh; purified PP5c, OMFP fluorescence; inhibition, % at 6.7 µM; hit rate 4% among 1,900; AID 2360;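 active means mean PP5 inhibition over triplicate wells above about 9.5% taken from the earlier PP1 screen, limit read from the data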
# * marks the source's active call; other numbers are inactive results; x = not tested or not shown. Shown are actives, neighbours in structure and some others; about 2.3% of the full set was active somewhere.
SMILES,EBNA-1 inhibitor,PP5 primary,ZTA DNA inh,MsrA inhibitor,PP1 inh,MsrA act,PP1 inh confirm,PP5 counter
COc1ccc(/C=C2/C(=O)N(c3nc4ccccc4s3)N=C2CSc2ccc(Cl)cc2)cc1,8.6,-1.1,18.4,-0.2,31.1*,-13.5,9.0,0.1
COc1cccc(/C=C2\SC(=S)N(CCCC(=O)Nc3ccc(C(=O)O)cc3)C2=O)c1,4.0,1.5,3.5,0.5,8.2,-2.8,x,x
Cc1ccc(-c2cc(C(=O)N/N=C/c3ccco3)[nH]n2)cc1,3.3,-6.8,-16.5,1.8,-56.0,-0.4,-5.0,-5.1
Cc1[nH][nH]c(=O)c1C(c1c(C)[nH][nH]c1=O)c1cn(Cc2ccc(Cl)c(Cl)c2)c2ccccc12,-0.2,1.6,8.0,0.5,18.1*,0.2,17.3*,24.2*
Cc1cccc(C(=O)N=c2c(C#N)cc3c(=O)n4cccc(C)c4nc3n2Cc2ccco2)c1,4.1,3.2,-4.7,1.5,25.1*,-3.4,7.4,-1.0
Cc1ccc(-c2nn(-c3ccccc3)cc2C2CC(c3cccs3)=NN2C(=O)CCC(=O)O)cc1 (configuration not stated),23.2,2.9,10.4,-0.2,18.9*,-4.3,10.3,-0.8
O=c1c2c(-c3ccco3)csc2nc(SCc2cn3cccnc3n2)n1-c1ccccc1,-0.4,2.1,11.9,1.1,28.9*,-4.8,20.9*,0.4
CC(Cc1ccccc1)=NNc1ccc([N+](=O)[O-])cc1[N+](=O)[O-],x,x,x,-1.0,x,-1.4,x,x
Cc1c(Cl)cccc1NC(=S)N1CCC(N(C)CC2CCCO2)CC1 (configuration not stated),-14.6,1.5,-5.2,0.7,-7.7,-5.1,x,x
COc1ccc(S(=O)(=O)N(C)C)cc1NC(=O)c1ccc(OCC2CCCO2)cc1 (configuration not stated),x,x,x,0.9,x,-3.4,x,x
Cc1cccc(OCc2nnc(SCC(=O)N3c4ccccc4CCc4ccccc43)o2)c1,1.6,2.4,-3.6,-0.1,19.0*,-3.0,4.3,-0.8
CN1CCN(S(=O)(=O)c2cccc(C(=O)Oc3ccc(Br)cc3F)c2)CC1,0.2,-0.8,-0.2,1.6,34.1*,-3.5,-1.9,-3.6
O=C1/C(=C/c2ccccc2Cl)SC(=S)N1CCCC(=O)N(CCO)c1ccccc1,7.5,1.3,3.0,2.1,17.8*,0.3,15.0,5.3
Cc1cccc(N2C(=O)C(O)=C(C(=O)c3cccs3)C2c2cccc(Oc3ccccc3)c2)n1 (configuration not stated),13.7,-0.1,3.2,0.1,25.3*,-3.4,25.4*,-2.1
Cc1ccc(NC(=O)CN(C)C(=O)c2nn(C)c(=O)c3ccccc23)cc1,6.6,-1.0,0.9,1.2,-2.9,-2.3,x,x
COc1cccc(N(C(=O)CS(=O)CC(=O)Nc2ccc(F)cc2)C(C(=O)NC2CCCCC2)c2cccs2)c1 (configuration not stated),10.1,1.1,5.8,-0.5,20.0*,-8.8,27.8*,-0.2
Nc1ccc(-c2nc3ccc(-c4nc5ccccc5o4)cc3[nH]2)cc1,-7.2,3.3,-5.3,4.0,-4.8,-3.7,x,x
SC(COCc1ccccc1)CN1CCN(Cc2ccc3c(c2)OCO3)CC1 (configuration not stated),0.0,0.3,9.2,x,25.3*,-2.7,1.8,-3.8
CCN(CC)C(=O)/C(=C/c1cn(S(=O)(=O)N(C)C)c2ccccc12)NC(=O)c1ccc(OC)cc1,9.3,-0.2,10.6,0.8,27.1*,-0.5,22.5*,-2.0
O=C(O)CSC(=S)N1CCCC1,-2.3,0.8,11.7,2.4,1.2,1.1,x,x
O=C(NCC(c1ccco1)N1CCCCC1)c1ccc(COc2ccccc2)cc1 (configuration not stated),-5.4,0.1,2.2,0.1,-3.9,-3.3,x,x
COc1ccc(CN2C(=O)Cc3c2nc(N)c2c(N)nc(N4CCOCC4)c(C#N)c32)cc1,-7.0,6.0,4.5,1.5,17.6*,-1.9,4.2,14.5*
CC(C)=CCc1c(O)cc2oc3c(CC=C(C)C)c(O)c(O)c(CC=C(C)C)c3c(=O)c2c1O,-3.6,3.8,-14.2,1.1,38.9*,-6.6,33.4*,0.2
COc1cccc(C(C(=O)NCc2ccccc2)N(C(=O)c2csnn2)C2CC2)c1 (configuration not stated),15.2,-0.1,7.9,0.7,-3.0,-2.9,x,x
Cc1nc(C(F)(F)F)ccc1C(=O)N1CCC1(C)C(=O)NS(C)(=O)=O (configuration not stated),x,x,x,0.3,x,-1.5,x,x
SMILES,EBNA-1 inhibitor,PP5 primary,ZTA DNA inh,MsrA inhibitor,PP1 inh,MsrA act,PP1 inh confirm,PP5 counter
S=c1[nH]nc(-c2cc(-c3ccccc3)n[nH]2)n1/N=C/C(Br)=C/c1ccccc1,-0.7,2.0,15.6,3.0,10.3,-14.2,x,x
COc1ccc(CN2C(=O)c3cccnc3C2O)cc1 (configuration not stated),-7.6,8.1,-2.8,0.9,34.3*,-2.9,24.9*,-4.3
C#CCOCCOCCOCCNc1nc(N2CCN(C(=O)[C@H](Cc3cc4ccccc4[nH]3)n3cc([C@@H](N)C(C)CC)nn3)CC2)nc(N2CCN(C(=O)[C@H](Cc3cc4ccccc4[nH]3)n3cc([C@@H](N)Cc4ccc(O)cc4)nn3)CC2)n1 (some centres not stated),46.0*,8.4,54.6*,x,83.8*,x,78.0*,5.4
Nc1nc(-c2ccccn2)nc(N)c1Cc1ccc(Cl)cc1Cl,-4.8,2.3,5.3,2.1,34.1*,-3.5,46.9*,4.6
C#CCOCCOCCOCCNc1nc(N2CCN(C(=O)[C@H](CCCCN)n3cc(CCCC)nn3)CC2)nc(N2CCN(C(=O)[C@H](Cc3ccc(O)cc3)n3cc(CCO)nn3)CC2)n1,-10.7,1.8,-5.2,x,21.4*,-5.1,-10.0,0.3
CCCCCCCCCCCCCCCCn1cc[n+](C)c1,-4.5,3.0,10.7,-2.3,24.8*,-3.8,-12.0,1.1
Cc1cnc(NC(=O)c2cc3ccccc3o2)s1,0.8,3.4,4.4,-1.3,-1.9,-2.5,x,x
Cc1c(C(=O)N(C)C(C)c2ccccn2)oc2c(F)cccc12 (configuration not stated),-13.3,2.9,-6.7,0.1,-1.9,-0.3,x,x
CC1(C)C=C2C(=NN(c3ccccc3)C(N)=C2C#N)CO1,6.4,1.2,27.7,2.1,33.5*,-2.0,0.8,59.0*
